# Measurements taken from PubChem BioAssay.
# “And” between values parts separate entries of the source, which are not always exact repeats. Equal values may be shown once.
# Test system: Sam68 (KHDRBS1)
# Test: compounds binding KHDRBS1 protein – biochemical, small-molecule microarray, 635 nm fluorescence, primary screen (AID 1125);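 note: score merges 667 nm channel intensity with signal to noise over triplicate slides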
# Conditions: higher = more signal
row,Compound,composite z-score
1,C=CCN(CCCCC)C(=O)C(c1cccs1)N(C(=O)/C=C\C(=O)O)c1ccc(CCO)cc1 (stereo unspecified),-0.815 and -0.524
2,C[C@@H](c1ccccc1)N1C(=O)[C@H]2[C@H]3[C@H](O)[C@H](O)CC(=O)[C@@H]3CC[C@H]2C1=O,0.661
3,CO[C@H]1COC(=O)[C@H](C)NC(=O)CC=C[C@@H](C)[C@H](OC)COC(=O)CC=C[C@@H]1C,-0.25
4,CCOC(=O)C[C@H]1[C@H](OC(=O)c2ccccc2-c2ccccc2)[C@@H](NC(=O)c2ccccc2)c2cc(OCCCO)ccc2N1C(=O)c1ccc2ccccc2n1,0.443 and 1.2
5,C=CCN(C(=O)C1N(CCOCCO)C(=O)C2C(C(=O)O)C3C=CC21O3)C(C)(C)C (stereo unspecified),-1.29 and -0.941
6,CCCNC(=O)OC[C@H]1O[C@H](CCON=C(C)CCC(=O)OC[C@H]2O[C@H](C#Cc3ccccc3)C=C[C@@H]2Oc2ccc(C)cc2)C=C[C@@H]1Oc1ccc(OC)cc1,-1.22
7,CCOC(=O)c1ccc(NC(=O)O[C@H]2[C@H](OC(=O)Nc3ccccc3)[C@H](OC(=O)Nc3ccccc3)[C@@H](OC)O[C@@H]2CO)cc1,1.31 and 1.3
8,O=C1NC(=O)C2C1C=CC(C(O)c1ccc([N+](=O)[O-])cc1)N2Nc1ccc(Cl)cc1Cl (stereo unspecified),0.415 and 0.584
9,CC(C)=NO[C@@H](C)c1cc(-c2c(C)cc(C)cc2C)no1,-0.228
10,CC(C)=NOCc1ccc(-c2cn([C@@H]3COC[C@H]3O)nn2)cc1,-0.103
11,C=CC[C@@H](O)c1ccc(O)c2ccccc12,1.04 and 1.08
12,C[C@@H]1CC[C@@H](C(=O)O)N[C@H]1c1ccc(-c2ccco2)cc1,0.108
13,COC(=O)c1c2oc(c1C(=O)OC)C(=O)N[C@@H](Cc1ccccc1)Cn1cc(nn1)C1(CCCCC1)NC(=O)N[C@H](CO)CC2,1.08 and 0.939
14,C=C[C@@H](OC)[C@H](O)c1ccc(OC)c(O)c1,0.043 and -0.955
15,C=CCN(CCCCC)C(=O)C1N(CCCCCCO)C(=O)C2C(C(=O)O)C3C=CC21O3 (stereo unspecified),-0.408 and -1.45
16,C=CCN(C(=O)C(c1cccs1)N(C(=O)/C=C\C(=O)O)C(C)(C)CO)C(C)(C)C (stereo unspecified),0.0206 and -0.225
17,Cc1ccc(S(=O)(=O)OC[C@@H]2CN3[C@@H](CC[C@@H](C)[C@@H]3c3ccc(Br)cc3)C(=O)O2)cc1,0.418 and 0.99
18,CC(C)[Si]1(C(C)C)OCc2cc(CCCc3cc4c(c(CCc5ccccc5)n3)[Si](C(C)C)(C(C)C)OC4)nc(CCc3ccccc3)c21,0.23 and 0.716
19,C=CCN(Cc1ccccc1)C(=O)C1N(c2c(Cl)cccc2CO)C(=O)C2C(C(=O)O)C3C=CC21O3 (stereo unspecified),-1.89 and -1.02
20,COc1ccc(-c2ccc3c(n2)CCCN3CC(O)CN2CCCc3nc(-c4ccc(Br)cc4)ccc32)cc1 (stereo unspecified),0.764 and 0.301
21,COc1ccc(O[C@H]2C=C[C@@H](c3ccccc3)O[C@@H]2COC(=O)CCC(C)=NO[C@H](C)c2cn([C@H](CO)Cc3ccccc3)nn2)cc1,0.492 and -0.005
22,C=CCN1C(=O)[C@]2(O[C@H](CCn3cc(CCO)nn3)[C@@H]([Si](C)(C)c3ccc(OC)cc3)[C@@H]2C)c2cc(N3C(=O)c4cccc5cccc3c45)ccc21,1.2 and 0.787
23,C=CCN(CCCCC)C(=O)C(c1cccs1)N(C(=O)/C=C\C(=O)O)c1c(Cl)cccc1CO (stereo unspecified),-1.09 and -1.41
24,C=C[C@@H](OC)[C@H](O)c1ccc(O)c(F)c1,-0.697 and -1.48
25,C[N+](C)(C)CCCCNC(=O)[C@@H]1C[C@@H]2C(=O)N[C@@H](CCCC[N+](C)(C)C)C(=O)N2[C@@H]1c1cccc(OCCO)c1,1.31 and 0.767
26,C=CC[C@@H](O)c1ccc(OCCO)cc1,-0.813 and -0.661
27,CCCNC(=O)OC[C@H]1O[C@H](CCON=C(C)CCN2CCc3nc(-c4ccccc4)c(-c4ccccc4)cc3C2)C=C[C@@H]1Oc1ccc(OC)cc1,0.389

# Test system: Chordin-like protein 2 (CHRDL2)
# Test: compounds binding chordin-like 2 – biochemical, small-molecule microarray, 635 nm fluorescence, primary screen (AID 1126);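 note: printed compound slides probed with Chrdl2 protein at 4 µg/mL for 1 h at 4 C; score merges 667 nm emission intensity with signal to noise over three replicate slides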
# Conditions: fluorescence 635 nm, higher = more signal
row,Compound,composite z-score
1,C=C[C@@H](C)[C@H](O)c1ccc(O)c2ccccc12,1.34 and 0.0548
2,CCOC(=O)C[C@H]1[C@H](OC(=O)c2ccccc2-c2ccccc2)[C@@H](NC(=O)Cc2ccc(OC)cc2)c2cc(OCCCO)ccc2N1C(=O)c1ccc2ccccc2n1,-0.0194 and -0.181
3,COCn1c2ccccc2c2nnc(C(C)=O)nc21,0.488 and 0.54
4,C[C@@H](ON=C1[C@H]2CCn3c(=O)n(-c4ccccc4)c(=O)n3[C@H]2[C@H](O)[C@@H]2O[C@H]12)c1cn([C@H](CO)Cc2ccccc2)nn1,0.353
5,COC(=O)C1=C(C)N(Cc2ccccc2)[C@]23O[C@](C(=O)OC)(C(=O)N2[C@@H]1c1ccccc1)[C@H]1C(=O)N(C)C(=O)[C@H]13,0.0101 and 0.385
6,C[C@@H]1CC[C@H]2C(=O)N3[C@@H](CC[C@@H](C)[C@@H]3c3ccc(-c4ccco4)cc3)C(=O)N2[C@H]1c1ccc(-c2ccco2)cc1,1.05 and 1.57
7,CCOC(=O)NN=C1C[C@@H](O)[C@@H](O)[C@@H]2[C@@H]3C(=O)N(Cc4ccc5c(c4)OCO5)C(=O)[C@@H]3CC[C@@H]12,0.171
8,C=CCN(C(=O)C(c1cccs1)N(C(=O)/C=C\C(=O)O)c1ccc(CCO)cc1)c1ccc(OC)cc1 (stereo unspecified),-1.65 and -3.12
9,CC(CO)N1C(=O)[C@@H]2C3C(=O)OCCC=C[C@H]3OC23C=CCN(c2ccc(Cl)cc2)C(=O)[C@@H]13 (stereo partly specified),-1.51 and -0.496
10,C#CCN1C(/C=C/c2ccccc2)C(=O)OC[C@H]1c1ccccc1 (stereo partly specified),0.852 and -0.0756
11,C[C@@H]1CN2[C@@H](CC[C@@H](C)[C@@H]2c2ccc(Br)cc2)C(=O)O1,0.261 and 0.559
12,C=CCN(C(=O)C(c1cccs1)N(CCOCCO)C(=O)/C=C\C(=O)O)c1ccc(OC)cc1 (stereo unspecified),-0.166 and -3.29
13,C=CCN(CCCCC)C(=O)C(c1cccs1)N(C(=O)/C=C\C(=O)O)c1ccc(CCO)cc1 (stereo unspecified),-0.96 and -1.97
14,C[C@@H](c1ccccc1)N1C(=O)[C@H]2[C@H]3[C@H](O)[C@H](O)CC(=O)[C@@H]3CC[C@H]2C1=O,0.433
15,CO[C@H]1COC(=O)[C@H](C)NC(=O)CC=C[C@@H](C)[C@H](OC)COC(=O)CC=C[C@@H]1C,1.49
16,CCOC(=O)C[C@H]1[C@H](OC(=O)c2ccccc2-c2ccccc2)[C@@H](NC(=O)c2ccccc2)c2cc(OCCCO)ccc2N1C(=O)c1ccc2ccccc2n1,0.243 and 0.175
17,C=CCN(C(=O)C1N(CCOCCO)C(=O)C2C(C(=O)O)C3C=CC21O3)C(C)(C)C (stereo unspecified),-3.33 and -1.51
18,CCCNC(=O)OC[C@H]1O[C@H](CCON=C(C)CCC(=O)OC[C@H]2O[C@H](C#Cc3ccccc3)C=C[C@@H]2Oc2ccc(C)cc2)C=C[C@@H]1Oc1ccc(OC)cc1,-0.288
19,CCOC(=O)c1ccc(NC(=O)O[C@H]2[C@H](OC(=O)Nc3ccccc3)[C@H](OC(=O)Nc3ccccc3)[C@@H](OC)O[C@@H]2CO)cc1,0.292 and 0.142
20,O=C1NC(=O)C2C1C=CC(C(O)c1ccc([N+](=O)[O-])cc1)N2Nc1ccc(Cl)cc1Cl (stereo unspecified),-0.532 and -0.0926

row,Compound,composite z-score
1,CC(C)=NO[C@@H](C)c1cc(-c2c(C)cc(C)cc2C)no1,0.227
2,CC(C)=NOCc1ccc(-c2cn([C@@H]3COC[C@H]3O)nn2)cc1,0.329
3,C=CC[C@@H](O)c1ccc(O)c2ccccc12,1.38 and 1.23
4,C[C@@H]1CC[C@@H](C(=O)O)N[C@H]1c1ccc(-c2ccco2)cc1,1.1
5,COC(=O)c1c2oc(c1C(=O)OC)C(=O)N[C@@H](Cc1ccccc1)Cn1cc(nn1)C1(CCCCC1)NC(=O)N[C@H](CO)CC2,0.518 and 0.124
6,C=C[C@@H](OC)[C@H](O)c1ccc(OC)c(O)c1,1.11 and -0.52
7,C=CCN(CCCCC)C(=O)C1N(CCCCCCO)C(=O)C2C(C(=O)O)C3C=CC21O3 (stereo unspecified),-3.13 and -1.54
8,C=CCN(C(=O)C(c1cccs1)N(C(=O)/C=C\C(=O)O)C(C)(C)CO)C(C)(C)C (stereo unspecified),-1.43 and -1.27
9,Cc1ccc(S(=O)(=O)OC[C@@H]2CN3[C@@H](CC[C@@H](C)[C@@H]3c3ccc(Br)cc3)C(=O)O2)cc1,0.251 and 0.327
10,CC(C)[Si]1(C(C)C)OCc2cc(CCCc3cc4c(c(CCc5ccccc5)n3)[Si](C(C)C)(C(C)C)OC4)nc(CCc3ccccc3)c21,-0.126 and 0.424
11,C=CCN(Cc1ccccc1)C(=O)C1N(c2c(Cl)cccc2CO)C(=O)C2C(C(=O)O)C3C=CC21O3 (stereo unspecified),-3.43 and -1.44
12,COc1ccc(-c2ccc3c(n2)CCCN3CC(O)CN2CCCc3nc(-c4ccc(Br)cc4)ccc32)cc1 (stereo unspecified),0.708 and 0.919
13,COc1ccc(O[C@H]2C=C[C@@H](c3ccccc3)O[C@@H]2COC(=O)CCC(C)=NO[C@H](C)c2cn([C@H](CO)Cc3ccccc3)nn2)cc1,0.0011 and 0.593
14,C=CCN1C(=O)[C@]2(O[C@H](CCn3cc(CCO)nn3)[C@@H]([Si](C)(C)c3ccc(OC)cc3)[C@@H]2C)c2cc(N3C(=O)c4cccc5cccc3c45)ccc21,0.431 and 0.191
15,C=CCN(CCCCC)C(=O)C(c1cccs1)N(C(=O)/C=C\C(=O)O)c1c(Cl)cccc1CO (stereo unspecified),-2.67 and -1.87
16,C=C[C@@H](OC)[C@H](O)c1ccc(O)c(F)c1,-0.952 and -0.984
17,C[N+](C)(C)CCCCNC(=O)[C@@H]1C[C@@H]2C(=O)N[C@@H](CCCC[N+](C)(C)C)C(=O)N2[C@@H]1c1cccc(OCCO)c1,1.56 and 1.47
18,C=CC[C@@H](O)c1ccc(OCCO)cc1,-1.56 and -1.81
19,CCCNC(=O)OC[C@H]1O[C@H](CCON=C(C)CCN2CCc3nc(-c4ccccc4)c(-c4ccccc4)cc3C2)C=C[C@@H]1Oc1ccc(OC)cc1,-0.273
